LASV entry inh: inhibitors of Lassa virus binding or cell entry. Lassa virus pseudotype entry inhibition, cell reporter. Potency, µM (titrated, usually from 37.9 µM), for inactives: at the top dose activity change, negative = inhibition, hits mostly inhibitors. actives 1.2% (n = 300,000); calls by dose curve; tested in HEK293 cells; note: potency is the fitted concentration of half-maximal effect; nearly all actives have a fitted effect of over 50% in size
HCMV antiviral: human cytomegalovirus inhibition. HFF cells, HCMV-luciferase reporter, 72 h; active compounds read low. activity change, negative = inhibition, % at 57.5 µM. actives 4.5% (n = 410,000). AID 1259415; in the data active = activity change below about -60%; inconclusive = no clear call, values can overlap the other calls; inactive = above about -39%
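Screen run at 2 compound doses on HFFs infected with reporter HCMV, MOI 1 PFU/cell. Luciferase activity from cell lysates at 72 h post infection gave inhibition relative to buffer-only and Salinomycin wells.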
HCV inh: HCV inhibition; Huh7.5.1 HCVcc-Cre infection, luciferase reporter, 44 h; actives 3.4% (n = 340,000); Potency, µM (doses to about 41.8 µM), inactives show at the highest dose activity change, negative = inhibition, most hits filed as inhibitors; active = well fitted inhibition curve with a large enough effect; inconclusive = small, poorly fitted or top-dose-only effect, or another doubt; inactive = no such curve, though single readings can be large or run the other way; note: potency is the fitted concentration of half-maximal effect
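Whole-lifecycle infectious HCVcc-Cre system; cells 1,000/well, compound then virus (~0.5 moi) added 4 h after plating, 44 h culture. Luciferase read 15 sec following 15 min substrate incubation, room temp.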
Vaccinia mCherry: inhibitors of vaccinia virus infection (mCherry reporter signal) | AID 720579 | Vaccinia virus mCherry reporter infection, fluorescence | actives 0.63% (n = 310,000) | Potency, µM (titrated, usually from 36.5 µM), inactives show at the highest dose activity change, negative = inhibition, most hits filed as inhibitors; calls by dose curve; tested in A549 cells; note: potency is the fitted concentration of half-maximal effect; nearly all actives have a fitted effect of over 35% in size
MARV entry inh: Marburg virus entry inhibition; Marburg virus pseudotyped entry inhibition, cell reporter; Potency, µM (doses to about 37.8 µM), for the others: at the highest dose activity change, negative = inhibition, hits mostly inhibitors; actives 1.8% (n = 300,000); calls by dose curve; tested in HEK293 cells; note: potency is the fitted concentration of half-maximal effect
VACV Venus inh: vaccinia inhibition (Venus reporter); Vaccinia virus Venus reporter expression, fluorescence; Potency, µM (series often up to 36.5 µM), for inactives: at the top dose activity change, negative = inhibition, most hits filed as inhibitors; actives 0.46% (n = 330,000); AID 720580; calls by dose curve; tested in A549 cells; note: potency is the fitted concentration of half-maximal effect; nearly all actives have a fitted effect of over 30% in size
Starred values were filed as active, the others as inactive; i = inactive; ? = inconclusive; nt = no result given; [ ] = dose if it differs, or a comment. In the library only some 7.8% were active in any assay of this set; here they are far more common. % is set by controls: 0 for no effect and ±100 for the full control effect.

SMILES | LASV entry inh | HCMV antiviral | HCV inh | Vaccinia mCherry | MARV entry inh | VACV Venus inh
COc1ccc(S(=O)(=O)c2ccc(OC)cc2)cc1 | -6% | -36 | 26% | 2% | ? | -5%
COCCNc1nc2c(c(=O)n(C)c(=O)n2C)n1Cc1cccc(C)c1 | -29% | -18 | 10µM* | nt | ? | nt
Cc1cc([N+](=O)[O-])ccc1NCc1ccc2ccccc2c1 | 9% | -27 | 11µM* | i | -25% | -8%
CCN(c1ccccc1)c1nnc(NC(=O)Nc2ccc(Br)cc2)s1 | 3%[46.1 µM] | 1 | nt | -4% | -25%[46.1 µM] | -6%
COc1ccc(C)cc1NCc1ccc([N+](=O)[O-])cc1 | ? | -15 | ? | i | 2% | -4%
O=C(c1ccccc1)c1coc2c1C(=O)c1ccccc1C2=O | nt | 72 | 0% | -10% | ? | -6%
CCOC(=O)c1sc(N2C(=O)c3oc4ccc(F)cc4c(=O)c3C2c2ccc(C)cc2)nc1C (centres undefined) | nt | nt | nt | 17% | nt | 20%
COc1ccc(F)cc1-c1cc(NC=O)c2ncc(-c3cc(OC)c(OC)c(OC)c3)n2c1 | nt | -76* | nt | ? | nt | ?
CCc1noc(-c2ccc(NCc3ccccc3)c([N+](=O)[O-])c2)n1 | 3%[46.1 µM] | 45 | nt | -10% | ? | -1%
C/C(=N\NC(=O)c1c(C)nc2ccccn12)c1cccc([N+](=O)[O-])c1 | 9% | -26 | -17% | -14% | 3%[46.1 µM] | 2%
C=CCC(CC=C)(CNC(=O)C(=O)Nc1ccc(Br)cc1)c1ccc(OC)c(OC)c1 | -4%[46.1 µM] | 14 | nt | i | -24%[46.1 µM] | -18%
C/C(CC1(O)C(=O)N(C)c2ccccc21)=N\O (centres undefined) | 19% | ? | 6% | i | 8% | -2%
CC1CCC2(CC1)NC(=O)N(CC(=O)Nc1cccc(S(=O)(=O)N3CCCCC3)c1)C2=O (centres undefined) | nt | -26 | 25µM* | nt | nt | nt
COc1ccc(N2CCN(S(=O)(=O)c3ccc4c(c3)CC(C)N4C(C)=O)CC2)cc1 (centres undefined) | -21%[46.1 µM] | -72* | nt | -7%[7.34 µM] | nt | -15%[7.34 µM]
CCCN1CCC(NCc2cn(C)nc2-c2ccc(Oc3ccccc3)cc2)CC1 | nt | ? | 11µM* | nt | 5% | nt
COc1cccc(CN(C)C(=O)c2[nH]c(C)c(C(C)=O)c2C)c1OC | -2% | -33 | 11µM* | -4% | ? | -17%
COc1ccc(NC(=O)CSc2nnc3ccc(-c4ccncc4)nn23)cc1 | 11% | -71* | -3% | i | 7%[46.1 µM] | -6%
O=C(Cn1c(=O)n(-c2ccccc2)c(=O)c2ccc(C(=O)NCc3ccc4c(c3)OCO4)cc21)Nc1ccc(F)c(Cl)c1 | -14%[46.1 µM] | 5 | nt | -12% | ? | -19%
COc1cccc(-c2nnc3sc(C4CCCCC4)nn23)c1 | -7% | -84* | -28% | nt | 15% | nt
COc1cccc(/C=C2\Sc3ccc(C(=O)NCc4cccnc4)cc3N(C)C2=O)c1 | -12%[46.1 µM] | 0 | ? | i | ? | -21%
CCCOc1c(Cl)cc(C(=O)Nc2ccc3c(c2)OCO3)cc1OCC | ? | -17 | 13µM* | ? | ? | ?
COc1ccc(/C=C2\CCCCC2=O)cc1 | ? | 58 | -11% | -7% | -4%[46.1 µM] | 10%
O=C(O)c1ccc(NC(=O)c2ccccc2NC(=O)c2ccccc2Br)cc1 | 8% | -8 | 12% | -10% | 5% | -5%
O=C(Nc1ccc(Cl)cc1C(=O)Nc1ccncc1)c1ccco1 | -13% | 23 | 11µM* | nt | ? | nt
O=C1c2cnc3nc(SCc4cccc(Cl)c4)nn3c2CC2c3ccccc3CCN12 (centres undefined) | -20% | -25 | 11µM* | nt | -16% | nt
CCS(=O)(=O)N1CC2(CN(C(=O)Nc3c(C)noc3C)[C@@H](CO)c3[nH]c4cc(OC)ccc4c32)C1 | nt | -8 | nt | nt | nt | nt
CN(Cc1ccc(Cl)c(Cl)c1)C(C(=O)NCc1ccccc1)c1ccco1 (centres undefined) | nt | -32 | nt | ? | nt | -5%
Cc1ccccc1C(=O)Nc1ccc(C(=O)OCc2cc(=O)n3nc(C4CC4)sc3n2)cc1 | ? | -81* | nt | ? | nt | -24%
CN(C)C(CNC(=O)c1cccc(S(=O)(=O)N2CCN(c3ccccc3)CC2)c1)c1ccccc1 (centres undefined) | nt | -15 | 13µM* | nt | nt | nt
COc1ccc(CC(=O)Nc2ccc3nc(Nc4cccc(Cl)c4)cc(C)c3c2)cc1 | ? | -102* | nt | ? | nt | ?

Source: PubChem
